This passage reports outcome and AC50 results from PubChem BioAssay (EPA / NIEHS).

Calls of active or inactive are those of the source. The calls were made as follows: active = hit-call score of the fitted dose curve at least 0.9, where 1 is the maximum; inactive = score below 0.9.

The nature of this experiment: APR_HepG2_CellCycleArrest_24hr: Apredica 24-hour HepG2 Assay for Cell Cycle Arrest (AID 2282905).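 Also: cell cycle arrest scored as ratio of 2N to 4N nuclear DNA content.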 The following applies: imaging, actives raise or lower the signal. The protocol: APR_HepG2_24hr is a cell-based, multiplexed-readout assay that uses HepG2, a human liver cell line, with measurements taken at 24 hours after chemical dosing in a 384-well plate.APR_HepG2_CellCycleArrest_24hr is one of 10 assay component(s) measured or calculated from the APR_HepG2_24hr assay. It is designed to make measurements of cell phenotype, a form of morphology reporter, as detected with fluorescence intensity signals by HCS Fluorescent Imaging technology.Data from the assay component APR_HepG2_CellCycleArrest_24hr was analyzed into 1 assay endpoint. This assay endpoint, APR_HepG2_CellCycleArrest_24hr, was analyzed with bidirectional fitting relative to DMSO as the negative control and baseline of activity. Using a type of morphology reporter, measures of all nuclear dna for gain or loss-of-signal activity can be used to understand the signaling at the pathway-level as they relate to the gene . Furthermore, this assay endpoint can be referred to as a primary readout, because this assay has produced multiple assay endpoints where this one serves a signaling function. To generalize the intended target to other relatable targets, this assay endpoint is annotated to the cell cycle intended target family, where the subfamily is arrest.
Cells were treated with dimethyl sulfoxide (DMSO) as a solvent control at a final concentration of 0.5% v/v or with compounds in DMSO with a resulting final DMSO concentration of 0.5% v/v. Compound treatment was done at concentrations of 0.39, 0.78, 1.56, 3.12, 6.24, 12.5, 25, 50, 100, and 200 uM in duplicate on each plate. Cells were treated with compounds for 1, 24, or 72 hr. Carbonyl […] m-chloro-phenylhydrazone (CCCP) and taxol were used as positive controls for mitochondrial function and cytoskeletal stability, respectively; DMSO served as the negative control for this experiment. Cells were fixed by the direct addition of 50 uL formaldehyde in Hank's Balanced Salt Solution (HBSS) to a final concentration of 3.7%. After incubation in the fixation medium for 30 min at room temperature (293-298 K), cells were rinsed twice with HBSS and treated with cell permeabilization buffer (16 uL of 0.5% Triton X-100) for 10 min at room temperature (293-298 K) before labeling. For mitochondrial membrane potential and mitochondrial measurements, pre-fixed cells were incubated with 50 uL of MitoTracker Red CMXRos (Invitrogen) at a concentration of 250 nM for 30 min before fixation. In the remaining cases, post-fixed cells were labeled by incubation with a multiplexed mixture of primary antibodies in HBSS for 60 min at room temperature (293-298 K) to detect immunoreactivity of c-Jun (1:500), phospho-histone H3 (1:100), phospho-histone H2A.x (1:200), p53 (1:400), alpha-tubulin (1:200) and Hoechst 33342 (2 ug/mL). Cells were labeled for multiplexed imaging on two separate plates: a) Hoechst 33342, MitoTracker Red, phospho-histone H3, and alpha-tubulin, and b) Hoechst 33342, phospho-histone H2A.x, and c-Jun. A final rinse with HBSS (50 uL) was performed before analysis. The primary and secondary antibodies for the proteins were phospho-histone H3 (rabbit anti-phospho-histone H3 and FITC-donkey anti-rabbit IgG), phospho-histone H2A.x (mouse anti-phospho-histone H2A.x and FITC-donkey anti-mouse IgG), c-Jun (rabbit anti-phospho-c-Jun and Cy3-donkey anti-rabbit IgG), p53 (sheep anti-p53 and Cy5-donkey anti-sheep IgG), alpha-tubulin (mouse anti-alpha-tubulin and Cy5-donkey anti-mouse IgG). These antibodies are available as the CellCiphr HepG2 assay kit (Millipore).Digital images of each well were captured using a Cellomics ArrayScan VTI (Thermo Scientific Cellomics) (0.8 NA objective, 0.63x optical coupler, and XF-93 filter set) at 20x magnification. The images were acquired using the autofocus feature of the ArrayScan instrument, which entails the following steps. First, the camera focuses on channel 1 (Hoechst 33342), where nuclei are identified. Second, a Z offset of 1 um is used for capturing mitochondria (MitoTracker Red). […]
For the compound `CCOCCOC(C)=O`, the call was inactive. On the same count and under the same terms, next, `CC(c1ccc(O)cc1)(c1ccc(O)cc1)c1ccc(O)cc1`: “inactive”; `COS(=O)(=O)OC`: “inactive”; `Oc1ccc(C(c2ccc(O)cc2)(C(F)(F)F)C(F)(F)F)cc1`: “inactive”. Regarding `C=CC(N)=O`, the compound was classed as inactive.

As for `Cc1ccccc1[N+](=O)[O-]`, the call was inactive. Same read-out and setting: next, `Nn1cnnc1`: “inactive”. For `Clc1ccc(C(c2ccccc2Cl)C(Cl)(Cl)Cl)cc1` (stereo not given), the half-maximal activity concentration (AC50) is 52.2 µM (active). Regarding `CC1=C2C[C@H]3[C@@H](CC=C4C[C@@H](O)CC[C@@]43C)[C@@H]2CC[C@]12O[C@@H]1C[C@H](C)CN[C@H]1[C@H]2C`, the call was inactive. Regarding `O=C(O)C(F)(F)C(F)(F)C(F)(F)C(F)(F)C(F)(F)C(F)(F)C(F)(F)C(F)(F)F`, the AC50 was 105 µM (active).

With `CN(C)c1nc(=O)n(C2CCCCC2)c(=O)n1C`, the outcome was inactive.

Take `CCC(=O)O[C@H]1CC[C@H]2[C@@H]3CCC4=CC(=O)CC[C@]4(C)[C@H]3CC[C@]12C`: the result was inactive. The same measure, in the same setting: as for `Cc1cc2c3c(c1)C(c1ccccc1)=N[C@@H](NC(=O)c1ccncc1)C(=O)N3CC2`, the entry is “inactive”; as for `O=C(NC(=O)c1cc(F)c(F)cc1Cl)Nc1cc(F)ccc1N1CCC(C(=O)O)CC1`, “inactive”; as for `Clc1ccc(Cl)cc1`, “inactive”.

Take `C[C@]12CCC(=O)C=C1CC[C@@H]1[C@@H]2CC[C@@]2(C)[C@H]1CC[C@]2(C)O`: the compound was called inactive. Turning to `CCCCCCCCCC[N+](C)(C)CCCCCCCCCC`, the AC50 was 43 µM (active).

For `ClC1=C(Cl)[C@]2(Cl)[C@@H]3[C@@H]4C[C@@H]([C@H]5O[C@@H]45)[C@@H]3[C@@]1(Cl)C2(Cl)Cl`, the compound was classed as inactive. The same measure, in the same setting: next, `N#Cc1ccc(N(CC(N)=O)CC(F)(F)F)cc1C(F)(F)F`: “inactive”; `CCCN(CCC)N=O`: “inactive”. For the compound `NS(=O)(=O)C(F)(F)C(F)(F)C(F)(F)C(F)(F)C(F)(F)C(F)(F)C(F)(F)C(F)(F)F`, the AC50 is 62.5 µM (active). As to `CCC(C)c1cc([N+](=O)[O-])cc([N+](=O)[O-])c1O` (stereo not given), the AC50 is 49.6 µM (active).

For `O=C(O)C(F)(F)C(F)(F)C(F)(F)C(F)(F)C(F)(F)C(F)(F)C(F)(F)C(F)(F)C(F)(F)F`, the call was inactive. Still for that read-out and setting: next, `O=S(=O)(O)C(F)(F)C(F)(F)C(F)(F)C(F)(F)F`: “inactive”; `Cc1cc(O)ccc1Cl`: “inactive”; `Oc1ccc(Cl)cc1Cl`: “inactive”. The same measure, in the same setting: as for `O=C(O)C(F)(F)C(F)(F)C(F)(F)C(F)(F)C(F)(F)F`, the entry is “inactive”; as for `O=C(NC(=O)c1c(F)cccc1F)Nc1cc(Cl)c(OC(F)(F)C(F)F)c(Cl)c1`, “inactive”; as for `Clc1ccc(C(Cl)(Cl)Cl)cc1`, “inactive”. With `CCOC(=O)C(O)(c1ccc(Cl)cc1)c1ccc(Cl)cc1`, the concentration at half-maximal activity (AC50) was 54.1 µM (active).

Regarding `Cc1cccc(C)c1N`, the call was inactive. The same measure, in the same setting: as for `Cc1ccc(O)c(C)c1`, the entry is “inactive”; as for `O=C(N[C@H]1CN2CCC1CC2)c1cc2ccoc2cn1`, “inactive”. The same measure, in the same setting: next, `Cc1cccc([N+](=O)[O-])c1`: “inactive”. The same measure, in the same setting: as for `CCNc1nc(NC(C)C)nc(SC)n1`, the entry is “inactive”. On to `CCC(C)(c1ccc(O)cc1)c1ccc(O)cc1`, for which the compound was called inactive. Same read-out and setting: next, `ClC1=C(Cl)[C@]2(Cl)[C@@H]3[C@H]4C[C@H]([C@@H]5O[C@H]45)[C@@H]3[C@@]1(Cl)C2(Cl)Cl`: “inactive”. Same read-out and setting: as for `ClC(Cl)=C(c1ccc(Cl)cc1)c1ccc(Cl)cc1`, the entry is “inactive”; as for `CCC(C)(CC)c1cc(NC(=O)c2c(OC)cccc2OC)on1`, “inactive”. Same read-out and setting: next, `CC(C)(O)C(=O)Nc1ccc([N+](=O)[O-])c(C(F)(F)F)c1`: “inactive”.

A word on the AC50: it is the concentration giving half of the maximal activity seen.
